“And” between values parts separate entries of the source, which are not always exact repeats. Equal values may be shown once. The whole screen tested about 350,000 compounds, of which about 840 (0.24%) were called active. The sample holds actives, similar compounds and a random draw of the others, so the mix is not that of the screen. Values without a mark were called inactive. Rule as the data show it: active = inhibition above about 10%; inactive = the rest.

The target in this assay is Toxin B (Clostridioides difficile) (UniProt P18177). Nature of the assay: TcdB glycohydrolase inhibitors, primary screen, biochemical, single point, plate reader (AID 652162). The note with it: TcdB glycohydrolase enzymatic assay, at 9.99 µM, hits give high values.
Toxin B (Clostridioides difficile), sequence (P18177 whole entry, looked up): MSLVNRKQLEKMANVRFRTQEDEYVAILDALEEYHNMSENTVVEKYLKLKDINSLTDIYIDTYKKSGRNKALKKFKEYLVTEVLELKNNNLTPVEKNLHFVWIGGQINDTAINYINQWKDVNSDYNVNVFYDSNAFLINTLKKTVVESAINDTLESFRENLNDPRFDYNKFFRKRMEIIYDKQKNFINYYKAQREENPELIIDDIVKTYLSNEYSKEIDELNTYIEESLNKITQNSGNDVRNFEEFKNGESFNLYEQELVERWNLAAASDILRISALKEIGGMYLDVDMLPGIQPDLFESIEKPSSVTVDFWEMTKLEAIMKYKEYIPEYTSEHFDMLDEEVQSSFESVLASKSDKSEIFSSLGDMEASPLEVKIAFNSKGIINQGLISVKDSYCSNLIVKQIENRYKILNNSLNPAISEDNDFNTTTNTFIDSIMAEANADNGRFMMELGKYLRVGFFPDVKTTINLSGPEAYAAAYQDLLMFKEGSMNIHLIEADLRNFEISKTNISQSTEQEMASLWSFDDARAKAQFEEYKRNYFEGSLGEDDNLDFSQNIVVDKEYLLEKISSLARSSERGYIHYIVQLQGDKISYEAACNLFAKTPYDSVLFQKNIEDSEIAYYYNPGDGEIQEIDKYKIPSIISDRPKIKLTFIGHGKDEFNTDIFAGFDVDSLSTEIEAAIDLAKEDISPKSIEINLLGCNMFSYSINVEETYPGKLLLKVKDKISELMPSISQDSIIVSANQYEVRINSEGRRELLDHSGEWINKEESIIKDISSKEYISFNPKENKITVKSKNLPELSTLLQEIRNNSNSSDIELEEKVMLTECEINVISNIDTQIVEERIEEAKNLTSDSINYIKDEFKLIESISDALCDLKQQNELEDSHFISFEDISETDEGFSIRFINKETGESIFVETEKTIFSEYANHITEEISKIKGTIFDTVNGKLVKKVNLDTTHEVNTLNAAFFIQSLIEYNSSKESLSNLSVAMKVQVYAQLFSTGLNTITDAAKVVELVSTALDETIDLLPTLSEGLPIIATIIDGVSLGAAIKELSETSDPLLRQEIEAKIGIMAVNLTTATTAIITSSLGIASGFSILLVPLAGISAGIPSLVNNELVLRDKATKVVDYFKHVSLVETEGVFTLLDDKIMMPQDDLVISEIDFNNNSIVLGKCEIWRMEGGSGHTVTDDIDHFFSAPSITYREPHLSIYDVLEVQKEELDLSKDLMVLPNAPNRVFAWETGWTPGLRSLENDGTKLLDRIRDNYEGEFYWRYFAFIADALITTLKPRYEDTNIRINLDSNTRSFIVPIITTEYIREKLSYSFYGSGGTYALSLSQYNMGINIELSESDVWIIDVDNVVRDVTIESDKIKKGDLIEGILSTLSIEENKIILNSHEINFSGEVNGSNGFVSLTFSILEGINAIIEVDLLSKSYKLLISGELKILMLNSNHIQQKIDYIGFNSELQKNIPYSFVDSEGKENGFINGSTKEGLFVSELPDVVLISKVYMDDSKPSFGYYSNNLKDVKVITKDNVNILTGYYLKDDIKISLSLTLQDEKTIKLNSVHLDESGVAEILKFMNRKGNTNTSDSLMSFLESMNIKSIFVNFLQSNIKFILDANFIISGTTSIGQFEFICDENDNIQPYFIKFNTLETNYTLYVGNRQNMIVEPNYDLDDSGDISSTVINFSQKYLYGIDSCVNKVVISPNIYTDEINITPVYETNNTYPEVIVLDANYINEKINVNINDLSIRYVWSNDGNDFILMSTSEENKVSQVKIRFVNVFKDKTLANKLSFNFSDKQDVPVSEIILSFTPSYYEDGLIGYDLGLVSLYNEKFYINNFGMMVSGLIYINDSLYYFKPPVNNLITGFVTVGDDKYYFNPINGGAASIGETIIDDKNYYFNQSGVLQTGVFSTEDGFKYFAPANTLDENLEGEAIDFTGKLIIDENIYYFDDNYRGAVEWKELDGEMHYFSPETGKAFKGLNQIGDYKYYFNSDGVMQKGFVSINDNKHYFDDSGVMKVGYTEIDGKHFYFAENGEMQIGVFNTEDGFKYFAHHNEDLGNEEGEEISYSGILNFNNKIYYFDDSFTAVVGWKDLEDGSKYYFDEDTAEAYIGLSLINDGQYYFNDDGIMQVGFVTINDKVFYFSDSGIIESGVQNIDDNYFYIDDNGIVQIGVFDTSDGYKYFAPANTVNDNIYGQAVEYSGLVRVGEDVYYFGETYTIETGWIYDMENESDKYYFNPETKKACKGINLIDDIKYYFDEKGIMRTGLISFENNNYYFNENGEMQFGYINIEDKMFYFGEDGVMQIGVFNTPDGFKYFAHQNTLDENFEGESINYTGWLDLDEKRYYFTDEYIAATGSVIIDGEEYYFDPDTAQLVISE
In general, inhibition refers to the drop in the measured response relative to a control, in per cent. `C[C@@H]1CCCCO[C@@H](CN(C)C(=O)NC2CCCCC2)[C@H](C)CN([C@H](C)CO)C(=O)c2cc(NC(=O)Nc3cccc4ccccc34)ccc2O1`: the inhibition was -0.319%.
On to `O=C(CC(=O)c1cccnc1)c1ccccc1`, for which the inhibition was 0.622%.
In the case of `O=c1[nH]c(CN2CCOCC2)nc2scc(-c3ccccc3)c12`, the inhibition is 2.63%.
In the case of `CC1CCN(C(=O)/C(=C\c2ccccc2)NC(=O)c2ccccc2)CC1` it was 0.574%; in that of `C[C@H](CO)N1C[C@H](C)[C@H](CN(C)Cc2ccc3c(c2)OCO3)Oc2c(NC(=O)NC3CCCCC3)cccc2C1=O`, -1.25%.
To `COc1ccc(S(=O)(=O)Nc2ccc3c(c2)C(=O)N([C@@H](C)CO)C[C@@H](C)[C@H](CN(C)S(=O)(=O)c2cccs2)O3)cc1` belongs 0.284%.
On to `O=C(Nc1cccc(Cl)c1)N[C@H]1CC[C@H](CCNC(=O)C2CCOCC2)O[C@H]1CO`, for which the inhibition is 0.073%.
In the case of `O=C(C[C@H]1C[C@H]2c3cc(NC(=O)c4ccc5c(c4)OCO5)ccc3O[C@H]2[C@@H](CO)O1)NCc1cccc(F)c1` it was 15.2% (active).
Regarding `Cc1ccccc1-c1ccc(C2[C@@H]3CN(C(=O)C4CCCCC4)C[C@H]2N3)cc1` (some centres undefined), the inhibition was -3.88% and 0.934%.
To `C[C@H](CO)N1C[C@H](C)[C@H](CN(C)S(=O)(=O)c2cccs2)Oc2ccc(NC(=O)Nc3ccccc3)cc2C1=O` belongs -11.1%.
`CC(C)NC(=O)Nc1ccc2c(c1)C(=O)N([C@H](C)CO)C[C@H](C)[C@@H](CN(C)C)OCCCC[C@H](C)O2`: the inhibition is 0.315%.
To `COCCN(Cc1nc(-c2ccc(C(F)(F)F)cc2)no1)C(C)C` belongs 1.49%.
In the case of `CCOC(=O)CNC(=O)CSc1ncccc1-c1nc2ccccc2[nH]1`, the inhibition was -7.68%.
In the case of `O=C(Cc1ccccc1)N1C[C@@H]2[C@H](c3ccccc31)[C@@H](CO)N2C(=O)Nc1ccc(F)cc1` it was 1.65%; in that of `O=C(C1CCC1)N1CC(=O)N2[C@H](CO)[C@H](c3ccc(C#CCc4ccccc4)cc3)[C@@H]2C1`, 0.603%.
In the case of `Cc1nnc(Sc2nc3c(c(=O)[nH]c(=O)n3C)n2Cc2ccccc2)s1` it was -0.878%.
`CN(c1ccc(O)cc1)c1nc(-c2cccnc2)cs1`: the inhibition is 14.9% (active).
To `COCC#Cc1cnc2c(c1)C(=O)N([C@@H](C)CO)C[C@@H](C)[C@@H](CN(C)S(=O)(=O)c1cccc(OC)c1)O2` belongs 0.452%.
In the case of `C[C@@H]1CN([C@@H](C)CO)C(=O)c2cc(NC(=O)Nc3ccc(C(F)(F)F)cc3)ccc2O[C@@H](C)CCCCO[C@@H]1CN(C)C(=O)Nc1cccc2ccccc12`, the inhibition is -0.569%.
In the case of `C[C@@H]1CN([C@H](C)CO)C(=O)c2cc(C#CC3(O)CCCC3)cnc2O[C@H]1CN(C)Cc1ccncc1` it was 0.916%.
In the case of `O=c1[nH]c(CN2CCOCC2)nc2cc(Cl)ccc12` it was 11.3% (active); in that of `CCS(=O)(=O)N1CCC2(CC1)CN(Cc1ccc3c(c1)OCO3)[C@H](CO)c1[nH]c3cc(OC)ccc3c12`, 0.545%.
In the case of `C[C@@H]1CN([C@H](C)CO)C(=O)c2cc(-c3ccc(C(=O)N(C)C)cc3)cnc2O[C@H]1CN(C)C(=O)C1CC1` it was 1.01%; in that of `CN1CCN(/N=C/c2ccc(C#N)cc2)CC1`, 0.047%.
As for `CCOC(=O)C1CCN(Cc2c(C(=O)N3CCOCC3)nc3c(C)cccn23)CC1`, the inhibition was 1.15%.
Take `CN1C(=O)c2cc(NC(=O)Nc3ccccc3F)ccc2OC[C@H]2O[C@H](CC(=O)NCc3ccc(-c4ccccc4)cc3)CC[C@H]21`: the inhibition is -0.392%.
In the case of `Cc1ccc(-c2ccc(C3[C@H]4CNC[C@@H]3N4S(=O)(=O)c3ccccc3C)cc2)cc1` (some centres undefined) it was -0.326% and -0.213%; in that of `CO[C@@H]1CN(C)C(=O)c2cc(NC(=O)c3ccc4c(c3)OCO4)ccc2OC[C@H](C)N(CCC(F)(F)F)C[C@H]1C`, 1.3%.
For `CNC(=O)C[C@H]1CC[C@H]2[C@H](COc3ccc(NC(=O)c4cccc(F)c4)cc3C(=O)N2C)O1`, the inhibition was -0.293% and -0.193%.
In the case of `O=C1C=CCCN1C(=O)/C=C/c1ccc(F)cc1` it was 0.919%; in that of `CN1C(=O)c2cc(NC(=O)c3cccc(F)c3)ccc2OC[C@@H]2O[C@@H](CC(=O)NCC3CCCCC3)CC[C@H]21`, 27.1% (active) and 19.3% (active).
Take `N#C[C@H]1[C@@H](c2ccccc2C2=CCCCC2)[C@H](CO)N1C(=O)c1ccccn1`: the inhibition was -7.67%.
In the case of `O=C(C[C@@H]1C[C@@H]2c3cc(NC(=O)Nc4ccc(F)cc4)ccc3O[C@@H]2[C@H](CO)O1)NCC(F)(F)F` it was 0.33%; in that of `COCC(=O)Nc1ccc2c(c1)C(=O)N(C)[C@@H]1CC[C@H](CC(=O)NCCc3ccccc3)O[C@@H]1CO2`, -0.476%.
To `CCc1ccc(N2CC(O)=C(c3nc4ccccc4c(=O)[nH]3)C2=N)cc1` belongs 2.4%; to `Cc1cccc(S(=O)(=O)N2CCCCN3[C@@H](CO)[C@H](c4ccc(-c5cccnc5)cc4)[C@@H]3C2)c1`, 0.453%; to `COc1ccc(NC(=O)N[C@H]2CC[C@@H](CCNC(=O)c3cc(Cl)cc(Cl)c3)O[C@H]2CO)cc1`, -0.154%.
In the case of `COc1ccc(C(=O)OCC(=O)Nc2ccc3[nH]c(=O)[nH]c3c2)c(OC)c1OC` it was 11.5% (active).
Take `CCOC(=O)C1=CCC(c2ccc(F)cc2)N(S(=O)(=O)c2ccc(C)cc2)C1` (centres undefined): the inhibition is 1.19%.
To `O=C(C[C@H]1C[C@@H]2c3cc(NC(=O)c4ccc5c(c4)OCO5)ccc3O[C@@H]2[C@@H](CO)O1)NCc1cccnc1` belongs -0.896%.
In the case of `COc1ccccc1S(=O)(=O)N1CC[C@@H]2[C@H]1c1cc(-c3ccccc3)ccc1N[C@@H]2CO` it was -0.443%; in that of `CC(=O)C1=CCC(c2ccccc2)N(S(=O)(=O)c2ccc(C)cc2)C1` (centres undefined), 13.2% (active).
Consider `O=C(N/C(=C\c1ccc(F)cc1)C(=O)N1CCCCCC1)c1ccccc1`, for which the inhibition was 1.06%.
In the case of `C[C@@H]1CN([C@H](C)CO)C(=O)c2cc(NS(C)(=O)=O)ccc2O[C@@H]1CN(C)S(C)(=O)=O` it was 0.537%.

The values above are taken from PubChem BioAssay AID652162 (Broad Institute, 2013).
